Laboratory results taken from the supplement of paper PMC10646978.
± gives the standard deviation.

What was measured:
Conditions in all cases: modulator concentration 10 µM
[1] = test system: RAW-Dual (murine macrophage reporter line); experiment: NF-kB reporter (SEAP) activity fold change vs agonist alone; higher = enhanced NF-kB activity
Method in brief: (§1)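 Overnight stimulation with a PRR agonist followed pre-incubation for 1 hour at 37 °C with compound at 10 μM final. This was done in RAW-Dual murine macrophage reporter cells seeded at 50 000 per well in 384-well plates. NF-κB (SEAP, QUANTI-Blue absorbance at 620 nm) and IRF (Lucia luciferase, QUANTI-Luc luminescence) were read from the supernatant. Each reporter's fold change relative to the mean agonist-only control on the same plate was averaged over replicate plates.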

[2] = test system: RAW-Dual (murine macrophage reporter line); experiment: IRF reporter (Lucia luciferase) activity fold change vs agonist alone; higher = enhanced IRF activity
Method in brief: as §1

[3] = test system: RAW-Dual (murine macrophage reporter line); experiment: viability score (confluency relative to resting cells, overnight) (fraction); higher = more viable, active = viable (0.7 or more)
Method in brief: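 A compound met the cutoff when both of two confluency masks exceeded 70% of resting cells. Those masks were made with IncuCyte software from IncuCyte images of RAW-Dual macrophages treated overnight at 10 μM final. This is the basis of the viability score, which is confluency relative to resting cells.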

[4] = agonist: CpG ODN 1826 0.5 ug/mL

| Structure (SMILES) | NF-kB reporter [1, 4] | NF-kB reporter ([1]; agonist: LPS 0.1 ug/mL) | NF-kB reporter ([1]; agonist: MPLA […]) | IRF reporter ([2]; agonist: 3'3'-cGAMP 10 ug/mL) | IRF reporter ([2]; agonist: LPS 0.1 ug/mL) | IRF reporter ([2]; agonist: MPLA […]) | viability score [3] |
| --- | --- | --- | --- | --- | --- | --- | --- |
| Cc1cccc(Sc2nccn3c(=O)n(CC(=O)N4CCN(c5ccccc5)CC4)nc23)c1 | 0.924 ± 0.081 | 0.589 ± 0.067 | 0.664 ± 0.043 | 0.28 ± 0.024 | 0.6 ± 0.041 | 0.733 ± 0.12 | 0.983 (active) |
| O=C(COC(=O)c1ccc(Cl)c([N+](=O)[O-])c1)c1ccc(Cl)cc1 | 0.942 ± 0.072 | 0.978 ± 0.081 | 0.99 ± 0.093 | 0.929 ± 0.035 | 1.22 ± 0.18 | 1.36 ± 0.29 | 1.01 (active) |
| NS(=O)(=O)C#Cc1ccccc1 | 0.0641 ± 0.011 | 0.0588 ± 0.0047 | 0.159 ± 0.013 | 0.0153 ± 0.0016 | 0.0325 ± 0.0031 | 0.0392 ± 0.0098 | 0.7 (active) |
| CC(C)(C(=O)O)c1ccc(C(O)CCCN2CCC(C(O)(c3ccccc3)c3ccccc3)CC2)cc1.Cl (configuration not stated) | 1.47 ± 0.22 | 1.28 ± 0.39 | 1.01 ± 0.067 | 0.924 ± 0.029 | 1.05 ± 0.48 | 1.19 ± 0.09 | 0.983 (active) |
| Cc1ccc2[nH]c(=O)c(-c3cc(-c4ccccc4)c4ccccc4n3)c(-c3ccccc3)c2c1 | 0.938 ± 0.081 | 1.1 ± 0.11 | 0.816 ± 0.051 | 1.08 ± 0.037 | 1.17 ± 0.19 | 1.04 ± 0.072 | 1.02 (active) |
| CN1CCC[C@@H]1CCO[C@](C)(c1ccccc1)c1ccc(Cl)cc1.O=C(O)/C=C/C(=O)O | 1.17 ± 0.29 | 1.01 ± 0.13 | 1.06 ± 0.1 | 0.526 ± 0.021 | 1.28 ± 0.17 | 1.63 ± 0.16 | 0.321 (inactive) |
| Cc1nnc(C)n1N=Cc1ccc(Cl)c([N+](=O)[O-])c1 | 0.797 ± 0.062 | 0.874 ± 0.091 | 1.2 ± 0.1 | 0.898 ± 0.045 | 1.07 ± 0.072 | 1 ± 0.1 | 0.99 (active) |
| c1cc2c3c(cccc3c1)-c1nc3ccccc3nc1-2 | 0.993 ± 0.17 | 1.09 ± 0.13 | 1.02 ± 0.095 | 0.984 ± 0.026 | 1.32 ± 0.15 | 1.59 ± 0.3 | 1.01 (active) |
| Cc1ccc(-c2cc(-c3ccccc3)nc(NN=Cc3ccc(Br)cc3)n2)cc1 | 0.976 ± 0.18 | 1.08 ± 0.084 | 1.01 ± 0.12 | 1.11 ± 0.031 | 1.07 ± 0.1 | 1.4 ± 0.21 | 0.997 (active) |
| C=CCn1c(-c2ccc(OC)cc2)cnc1SCC(=O)N1CCc2ccccc21 | 0.967 ± 0.12 | 1.06 ± 0.09 | 1.09 ± 0.18 | 0.927 ± 0.1 | 1.03 ± 0.062 | 0.962 ± 0.11 | 1 (active) |
| Cc1cc(-n2cc(C(=O)N3CCOCC3)nn2)ccc1F | 1.06 ± 0.33 | 1.1 ± 0.075 | 1.02 ± 0.065 | 0.98 ± 0.045 | 1.01 ± 0.17 | 1.14 ± 0.17 | 0.991 (active) |
| CCOC(=O)C1=C(C)NC(C)=C(C(=O)OCC)C1c1ccccc1/C=C/C(=O)OC(C)(C)C | 1.04 ± 0.15 | 1.14 ± 0.3 | 1.14 ± 0.26 | 0.586 ± 0.032 | 1.39 ± 0.29 | 1.15 ± 0.086 | 0.965 (active) |
| CC(Oc1cccc(Cl)c1)C(=O)Nc1nncs1 (configuration not stated) | 0.999 ± 0.082 | 0.972 ± 0.054 | 0.967 ± 0.058 | 0.947 ± 0.023 | 1.28 ± 0.18 | 1.05 ± 0.2 | 1.01 (active) |
| COc1ccc(NC(=O)CN2C(=O)c3cccc4cccc(c34)C2=O)cc1 | 0.966 ± 0.059 | 0.998 ± 0.087 | 0.938 ± 0.063 | 0.939 ± 0.033 | 1.2 ± 0.11 | 1.1 ± 0.12 | 1 (active) |
| Clc1ccc(-c2nc(-c3ccc(I)cc3)[nH]c2-c2ccc(Cl)cc2)cc1 | 0.641 ± 0.049 | 0.91 ± 0.1 | 0.985 ± 0.1 | 0.929 ± 0.082 | 1.19 ± 0.24 | 1.27 ± 0.3 | 1.02 (active) |
| Cn1c(=O)c2c(ncn2CC(O)CO)n(C)c1=O (configuration not stated) | 1.02 ± 0.2 | 1.2 ± 0.35 | 1.08 ± 0.18 | 0.887 ± 0.066 | 1.32 ± 0.21 | 1.29 ± 0.23 | 0.996 (active) |
| CC(C)c1noc(CN2CCC(n3nc(C(F)(F)F)n(C)c3=O)CC2)n1 | 0.975 ± 0.13 | 1.11 ± 0.091 | 0.939 ± 0.069 | 0.993 ± 0.05 | 1.08 ± 0.12 | 1.15 ± 0.13 | 1 (active) |
| CC[C@H](Nc1ncnc2[nH]cnc12)c1nc2cccc(F)c2c(=O)n1-c1ccccc1 | 1.18 ± 0.27 | 0.973 ± 0.11 | 1.04 ± 0.067 | 0.641 ± 0.023 | 0.763 ± 0.073 | 0.997 ± 0.18 | 0.964 (active) |
| Cc1ccccc1C(=O)N1CC(S(=O)(=O)CC(C)C)C1 | 0.961 ± 0.082 | 0.907 ± 0.076 | 0.854 ± 0.052 | 1.04 ± 0.071 | 1.04 ± 0.13 | 0.899 ± 0.38 | 1.02 (active) |
| CN(C)CC/C=C1/c2ccccc2COc2ccc(CC(=O)O)cc21.Cl | 1.35 ± 0.26 | 1.22 ± 0.36 | 1.66 ± 0.75 | 0.953 ± 0.039 | 1.42 ± 0.17 | 1.2 ± 0.094 | 0.992 (active) |
| CCOC(=O)C(CC)Oc1ccc2c(C)c(CC)c(=O)oc2c1 (configuration not stated) | 0.955 ± 0.063 | 0.875 ± 0.071 | 0.976 ± 0.035 | 0.832 ± 0.03 | 0.852 ± 0.13 | 0.848 ± 0.27 | 0.986 (active) |
| COc1cc2nc(N3CCN(C(=O)C4COc5ccccc5O4)CC3)nc(N)c2cc1OC (configuration not stated) [Prestw-858] | 0.138 ± 0.011 | 0.961 ± 0.071 | 1.34 ± 0.15 | 0.248 ± 0.012 | 1.19 ± 0.075 | 1.29 ± 0.13 | 0.953 (active) |
| O=[N+]([O-])c1ccc(-n2cccc2C=NNc2nc(N3CCOCC3)nc(N3CCOCC3)n2)cc1 | 0.961 ± 0.42 | 1.09 ± 0.085 | 1.14 ± 0.13 | 0.691 ± 0.022 | 0.999 ± 0.1 | 1.25 ± 0.16 | 1 (active) |
| Cc1ccc(-n2nc(C(C)(C)C)cc2NC(=O)NCc2cc(F)ccc2Oc2ccc3c(cnn3CCO)c2)cc1 | 0.878 ± 0.046 | 0.942 ± 0.15 | 0.964 ± 0.056 | 1.06 ± 0.058 | 1.19 ± 0.22 | 1.24 ± 0.44 | 1.01 (active) |
| CCCC1=NN2C(=N)C(=Cc3cccc(OCc4ccccc4F)c3)C(=O)N=C2S1 | 0.983 ± 0.12 | 0.999 ± 0.1 | 0.972 ± 0.061 | 0.964 ± 0.064 | 1.6 ± 0.16 | 1.17 ± 0.097 | 1.01 (active) |
| COc1ccc(CNc2oc(-c3ccc(COc4ccccc4C)o3)nc2C#N)cc1 | 1.48 ± 0.11 | 1.31 ± 0.074 | 2.3 ± 0.054 | 1.3 ± 0.073 | 0.887 ± 0.1 | 1.34 ± 0.32 | 0.934 (active) |
